Source: PubChem
A selection: hits, their analogues and other compounds. The true share with any hit is near 2.3%.
Anesthetic bind = binds horse apoferritin like a general anesthetic; P02791; apoferritin/1-aminoanthracene competitive binding, fluorescence; Potency, µM (series often up to 77.5 µM), usual class: inhibitors; 0.074% of 350,000 active; also: nearly all actives have a fitted effect of over 20% in size
Target sequence (P02791 2-175 limits assumed): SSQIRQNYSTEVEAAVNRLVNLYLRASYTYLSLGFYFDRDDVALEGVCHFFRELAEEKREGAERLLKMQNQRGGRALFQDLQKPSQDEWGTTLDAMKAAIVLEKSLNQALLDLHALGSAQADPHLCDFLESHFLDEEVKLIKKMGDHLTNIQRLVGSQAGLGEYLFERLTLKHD
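Concentration-response curves derived by four-parameter Hill fitting of normalized fluorescence, where compounds displaced 1-AMA from 10 uM horse apoferritin following a brief 10 min room-temperature incubation; propofol titration acted as positive control.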
A549 viability = A549 cytotoxicity, counter-screen for Nrf2 inhibitors | Potency, µM (titrated, usually from 46 µM), most hits filed as inhibitors | 0.16% of 390,000 active | AID 504648 | A549 ARE-Fluc cells, CellTiter-Fluor viability, 18-24 h
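Cytotoxicity counterscreen: CellTiter-Fluor fluorescence was measured in A549 ARE_Fluc cells after 18-24 h of compound exposure in a concentration series. The subsequent BugLite luminescent read reports ARE-luciferase activity.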
Nrf2 inh = blocks Nrf2 signaling; A549 ARE-Fluc reporter, luciferase luminescence, 18-24 h; Potency, µM (titrated, usually from 46 µM), hits mostly inhibitors; 2.1% of 360,000 active; also: nearly all actives have a fitted effect of over 60% in size
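A549 ARE_Fluc cells, 5000/well, 5% FBS OPTI-MEM; compounds in dose-response, 18-24 h at 37 °C/5% CO2; CellTiter-Fluor viability read (Ex 405/Em 525), then BugLite luciferase luminescence = Nrf2 activity.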
Giardia kill = kills Giardia lamblia | activity change, % at 7.66 µM, hits read low | Giardia lamblia trophozoite viability | 0.15% of 340,000 active | AID 540267; in the data active = activity change below about -80%; inconclusive = between about -30% and that limit;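 also: parasites exposed to compound for two days anaerobically before the ATP read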
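Giardia trophozoites, 100 cells per well, were exposed to compounds for 48 hrs at 37 deg C under anaerobic conditions; viability was then read as ATP content by bioluminescence after 15-30 min at room temperature.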
Nrf2 ARE act = Nrf2 pathway activation; AID 624171; AREc32 ARE-luciferase reporter (MCF7-derived line), luminescence, 24 h; Potency, µM (series often up to 46.1 µM), most hits filed as activators; 0.31% of 410,000 active; also: nearly all actives have a fitted effect of over 65% in size
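AREc32 cells carrying an ARE-driven firefly luciferase reporter were seeded at 1000 cells/well in OPTI-MEM with 5% FBS, then exposed to compound for 24 hr at 37 deg C. Luminescence was read with Steady-Glo after 30 min at RT.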
IDH1 R132H inh = inhibitors of human mutant IDH1 R132H; O75874; IDH1-R132H enzyme, NADPH consumption, diaphorase/resazurin fluorescence; Potency, µM (titrated, usually from 76.6 µM), hits mostly inhibitors; 0.093% of 390,000 active; also: nearly all actives have a fitted effect of over 65% in size
Target sequence (O75874 whole entry R132H, stated change not applied): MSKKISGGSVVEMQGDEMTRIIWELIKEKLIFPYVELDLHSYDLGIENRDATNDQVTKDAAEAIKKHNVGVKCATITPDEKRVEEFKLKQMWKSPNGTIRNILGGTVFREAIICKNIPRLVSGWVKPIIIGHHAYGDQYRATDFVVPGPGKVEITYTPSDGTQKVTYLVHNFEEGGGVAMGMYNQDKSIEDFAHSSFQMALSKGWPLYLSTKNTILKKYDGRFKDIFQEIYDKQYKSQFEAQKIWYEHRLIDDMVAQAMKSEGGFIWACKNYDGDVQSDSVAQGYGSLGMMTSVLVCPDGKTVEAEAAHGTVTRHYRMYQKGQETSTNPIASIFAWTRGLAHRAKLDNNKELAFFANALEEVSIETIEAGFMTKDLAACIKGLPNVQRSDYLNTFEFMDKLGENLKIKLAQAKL
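IDH1-R132H (0.5 ug/mL dispensed) in pH 7.5 Tris buffer was preincubated 30 min with compound, then given a substrate mix of 0.016 mM NADPH and 2 mM alpha-KG for 80 min at room temperature; remaining NADPH was read by diaphorase/resazurin fluorescence.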
Of the large screens only hits and unclear results are named; the others gave an inactive call. Unless noted, calls follow the shape of the dose curve; as a rule, active = well fitted curve in the direction sought with a large enough effect; inconclusive = small, poorly fitted or top-dose-only effect, or another doubt; inactive = no such curve, though single readings can be large; an effect the other way counts as inactive or inconclusive.

COc1ccc(C(=O)N/N=C/C(Br)=C/c2ccccc2)cc1	Nrf2 ARE act 15.8µM
Cc1nn(Cc2ccc(F)cc2)c2sc(C(=O)Nc3ccc(N4CCOCC4)cc3N3CCOCC3)cc12	Nrf2 inh 15µM
CC(=O)c1c(C)oc2c1C(=O)c1ccccc1C2=O	Giardia kill inconclusive
CCCCCCN(C(=O)CCCCCN1C(=O)NC(c2ccc(-c3ccccc3)cc2)C(C(=O)OCc2ccccc2)=C1C)C(C(=O)NCCCC)c1ccc(OCC(=O)O)c(C(=O)O)c1 (stereo unspecified)	none (no result: A549 viability, Nrf2 inh, Giardia kill, Nrf2 ARE act, IDH1 R132H inh)
O=S(=O)(c1cccc(C(F)(F)F)c1)N1CCN(c2nc(-c3ccccc3)nc3ccccc23)CC1	Nrf2 inh inconclusive (no result: Anesthetic bind, Nrf2 ARE act, IDH1 R132H inh)
COc1cccc(C2c3c(ncn(CCCN4CCOCC4)c3=N)Oc3ccc4ccccc4c32)c1 (stereo unspecified)	A549 viability 15µM (no result: Anesthetic bind, Giardia kill, Nrf2 ARE act, IDH1 R132H inh)
CC1(C)OC2CC3C4CC(F)C5=CC(=O)CC[C@@]5(C)C4C(O)C[C@@]3(C)[C@]2(C(=O)CO)O1 (stereo partly specified)	none (no result: A549 viability, Nrf2 inh, Giardia kill, Nrf2 ARE act, IDH1 R132H inh)
Cn1c(CSCc2ccc(F)cc2)nnc1SCC(=O)N1CCN(c2ccccc2)CC1	Nrf2 inh 13µM
Cc1cccc(Cn2ncc3c4sc(C)cc4n(C)c3c2=O)c1	none (no result: Anesthetic bind, Giardia kill, Nrf2 ARE act, IDH1 R132H inh)
COc1cccc(C(=O)Nc2ccc(NC(C)=O)cc2)c1	none
O=C(Nc1cccc2cccnc12)c1ccc(F)cc1	Nrf2 inh inconclusive, Nrf2 ARE act 13µM
O=C(/C=C/c1ccco1)OCc1nnc(-c2ccccc2)o1	Nrf2 ARE act 11µM
Cc1ccn2c(NC3CCCCC3)c(-c3ccc(C)o3)nc2c1	none (no result: Anesthetic bind, Nrf2 ARE act, IDH1 R132H inh)
COc1ccc(C2c3[nH]c4ccccc4c3CCN2C(=O)CCC2CCCC2)cc1 (stereo unspecified)	none (no result: Nrf2 inh, Giardia kill)
COCCCN(Cc1ccco1)C(=O)c1cc2c(s1)-c1ccccc1OC2	Nrf2 inh 9.2µM (no result: Giardia kill)
Cc1ccc(S(=O)(=O)N2[C@@H](c3ccc(Br)cc3)C(C(=O)O)=CC[C@H]2c2cccs2)cc1	Nrf2 inh inconclusive (no result: Anesthetic bind)
COc1ccc(CN(Cc2ccccc2)C(=O)Nc2ccccc2)cc1COc1ccc(NC(C)=O)cc1	none (no result: Anesthetic bind, Nrf2 ARE act, IDH1 R132H inh)
COc1c(N2CCN[C@H](C)C2)c(F)cc2c(=O)c(C(=O)O)cn(C3CC3)c12	none
CCc1ccc([C@@H]2CC=C(C(=O)O)[C@H](c3ccccc3)N2S(=O)(=O)c2ccc(C)cc2)cc1	Giardia kill inconclusive (no result: Anesthetic bind)
Fc1ccccc1/C=C1\CCCC2=C1NC(=S)NC2c1ccccc1F (stereo unspecified)	Nrf2 inh 8.2µM
Cc1cccc2cc(-c3ccccc3)c(-c3ccccc3)c[n+]12	Nrf2 inh 23.1µM
CC1(C2CC2)NC(=O)N(CC(=O)N2CCN(c3cccc(C(F)(F)F)c3)CC2)C1=O (stereo unspecified)	Nrf2 inh 12µM (no result: Anesthetic bind)
CCOC(=O)c1ccc(NS(=O)(=O)c2cc(-c3onc(C)c3C)ccc2C)cc1	Nrf2 inh 20.6µM (no result: Giardia kill)
C=CCc1cc(F)c(S(=O)(=O)N2CCN(S(=O)(=O)c3ccc4c(c3)OCCO4)CC2)cc1F	none (no result: Anesthetic bind, Giardia kill, Nrf2 ARE act, IDH1 R132H inh)
CC(=O)NC(c1ccccc1)c1nc(-c2cc(F)cc(F)c2)cs1 (stereo unspecified)	none (no result: Anesthetic bind, A549 viability, Nrf2 inh, Giardia kill, IDH1 R132H inh)
COc1ccc2c(c1)C(c1ccccc1OC)CC(=O)O2 (stereo unspecified)	none (no result: A549 viability, Nrf2 inh, Giardia kill, Nrf2 ARE act, IDH1 R132H inh)
CN1CCN(C(=S)c2ccc(OCC(=O)Nc3cccc(C(F)(F)F)c3)cc2)CC1	Nrf2 inh 15µM
CCc1c(C)nc2ncnn2c1NCCc1ccccc1	Nrf2 inh inconclusive
CCOCCc1nn2c(=O)cc(COC(=O)c3ccc(NC(=O)c4cccs4)cc3)nc2s1	none (no result: Nrf2 inh, Giardia kill)
CC1CC(N(C(=O)c2ccco2)c2ccccc2)c2ccccc2N1C(=O)c1ccco1 (stereo unspecified)	Nrf2 inh inconclusive, IDH1 R132H inh inconclusive
COc1ccc(NC(=O)c2cccc(Oc3ccccc3)c2)cn1	Nrf2 inh 26µM
CCNc1nc(N)nc(Oc2ccc(OCC(=O)OC)nn2)n1	none (no result: Giardia kill)
Cc1ccccc1C(=O)N1CCN(c2ccc(NC(=O)c3ccc4c(c3)OCCO4)cc2)CC1	Nrf2 inh 21µM
COc1cc(OC)c(NC(=O)c2c3c(nc4ccccc24)C(=O)N(C2CCCCC2)C3)cc1Cl	Nrf2 inh 13µM (no result: Giardia kill)
COc1ccc(OC(C)C(=O)NCc2nc(-c3cccc(C)c3)no2)cc1 (stereo unspecified)	none (no result: Giardia kill)
CC(=O)NC(CCS(C)(=O)=O)C(=O)Nc1cc(Cl)ccc1Cl (stereo unspecified)	none
Cc1cn2c(=O)cc(COc3ccccc3NC(=O)c3ccc(Cl)cc3)nc2s1	none (no result: Giardia kill)
COc1ccc(OC)c(C2C(C(=O)c3cc4ccccc4o3)=C(O)C(=O)N2c2cc(C)on2)c1 (stereo unspecified)	A549 viability 12µM, Nrf2 inh inconclusive
Cc1cccc(NC(=S)NC(=O)c2cccs2)n1	Nrf2 ARE act inconclusive (no result: Nrf2 inh)
Cc1noc(C)c1-c1cccc(-c2nn3c(=O)cc(N4CCNCC4)nc3s2)c1	none (no result: Anesthetic bind, Giardia kill, Nrf2 ARE act, IDH1 R132H inh)
O=S1(=O)C=C(N2CCCCC2)c2ccccc21	Nrf2 ARE act 13µM
Cc1nnc(SCC(=O)N2c3ccccc3C(C)(c3ccccc3)CC2(C)C)s1 (stereo unspecified)	A549 viability inconclusive, Nrf2 inh 23µM
CC(=O)NC(CC(=O)OCC(=O)N1CCN(S(=O)(=O)c2ccc(C)cc2C)CC1)c1ccccc1 (stereo unspecified)	Nrf2 inh 20.6µM (no result: Anesthetic bind)
COc1ccccc1-c1nnc(SCC(=O)c2ccc(F)cc2)n1-c1ccccc1	Anesthetic bind inconclusive (no result: Giardia kill)
O=C(CN1CCN(c2ccccn2)CC1)Nc1ccc(OCc2ccccc2)cc1	Anesthetic bind inconclusive, Nrf2 inh 20.6µM
COc1ccc(C2/C=C\CN(C(=O)CC(C)(C)C)C(C)C(=O)N2Cc2ccc(F)cc2)cc1 (stereo unspecified)	none (no result: Nrf2 ARE act, IDH1 R132H inh)
C[C@H](CO)N1C[C@H](C)[C@@H](CN(C)CC2CCCCC2)Oc2c(NC(=O)CCC(F)(F)F)cccc2C1=O	Nrf2 inh 18µM (no result: Anesthetic bind)
N#CCC(=O)Nc1ccc(C(=O)NNC(=S)NC2CCCCC2)cc1	none (no result: Anesthetic bind)
Cc1ccc(S(=O)(=O)N2[C@@H](c3ccc(C(C)(C)C)cc3)C(C(=O)O)=CC[C@H]2c2ccc(Cl)cc2)cc1	Nrf2 inh 18.4µM (no result: Anesthetic bind)
N#Cc1c(N)nc(N)nc1Nc1ccc(Br)cc1	Nrf2 inh inconclusive, Nrf2 ARE act 13µM
CCc1cc(-c2oncc2-c2ccc(OC)cc2)c(O)cc1OC	none (no result: A549 viability, Nrf2 inh, Giardia kill, Nrf2 ARE act, IDH1 R132H inh)
O=C(Nc1cccc2ncccc12)c1ccc(-c2ccc(Br)cc2)o1	Anesthetic bind inconclusive (no result: Nrf2 inh)
Cc1nc(-c2coc3cc(O)c(C)cc3c2=O)cs1	Nrf2 inh 10µM, Giardia kill inconclusive
O=C(O)c1cc(O)c2c(c1)[C@H]([C@H]1c3cc(C(=O)O)cc(O)c3C(=O)c3c(O[C@@H]4O[C@H](CO)[C@@H](O)[C@H](O)[C@H]4O)cccc31)c1cccc(OC3O[C@H](CO)[C@@H](O)[C@H](O)[C@H]3O)c1C2=O (stereo partly specified)	A549 viability 16µM, Nrf2 inh inconclusive (no result: Anesthetic bind)
COC(=O)c1cc2c(n1S(=O)(=O)c1ccc(C)cc1)C(=O)C(=O)c1[nH]cc(C(=O)OCc3ccccc3)c1-2	A549 viability 4.11µM, Nrf2 inh 4.11µM (no result: Anesthetic bind)
